Assay results reported in PubChem BioAssay (NCI).
The panel holds about 83,000 compounds, 20% with a hit somewhere; the sample as a whole holds those more often.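 Cells were grown in 96-well plates and exposed to the test compound at a single concentration for 48 hours; results are reported as percent growth, with values below 10 considered active.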 A number with no mark means an inactive call. The source made the active and inactive calls.

Legend:
Test in all cases: NCI-60 one-dose screen, 48 h (100 = growth as untreated, 0 = no growth, -100 = all killed)
Details in all cases: 10 µM unless noted
SK-MEL-2 melanoma = test system: SK-MEL-2 melanoma
EKVX NSCLC = test system: EKVX NSCLC
SN12C renal = test system: SN12C renal
UO-31 renal = test system: UO-31 renal
TK-10 renal = test system: TK-10 renal
ACHN renal = test system: ACHN renal
CAKI-1 renal = test system: CAKI-1 renal
A498 renal = test system: A498 renal
CCRF-CEM leukemia = test system: CCRF-CEM leukemia
MOLT-4 leukemia = test system: MOLT-4 leukemia
SR leukemia = test system: SR leukemia
RPMI-8226 leukemia = test system: RPMI-8226 leukemia
OVCAR-8 ovarian = test system: OVCAR-8 ovarian
OVCAR-5 ovarian = test system: OVCAR-5 ovarian
OVCAR-4 ovarian = test system: OVCAR-4 ovarian
SK-OV-3 ovarian = test system: SK-OV-3 ovarian
IGROV1 ovarian = test system: IGROV1 ovarian
OVCAR-3 ovarian = test system: OVCAR-3 ovarian
HS 578T breast = test system: HS 578T breast
NCI/ADR-RES ovarian = test system: NCI/ADR-RES ovarian

Structure (SMILES)	growth (SK-MEL-2 melanoma)	growth (EKVX NSCLC) [%]	growth (SN12C renal)	growth (UO-31 renal)	growth (TK-10 renal)	growth (ACHN renal)	growth (CAKI-1 renal)	growth (A498 renal)	growth (CCRF-CEM leukemia)	growth (MOLT-4 leukemia)	growth (SR leukemia)	growth (RPMI-8226 leukemia)	growth (OVCAR-8 ovarian)	growth (OVCAR-5 ovarian)	growth (OVCAR-4 ovarian)	growth (SK-OV-3 ovarian)	growth (IGROV1 ovarian)	growth (OVCAR-3 ovarian)	growth (HS 578T breast)	growth (NCI/ADR-RES ovarian)
Nc1n[nH]c2ccc([C@@H]3Nc4cc5[nH]ncc5cc4[C@H]4C5CCC(C5)[C@@H]34)cc12 (stereo not given in full)	65.2%	35.2	36.4%	40.2%	62.4%	32.1%	34.5%	-15.7% (active)	11.2%	22.5%	20%	5.15% (active)	29.7%	31.2%	43.3%	52.8%	22.7%	-27.6% (active)	32%	21.6%
O=C1/C(=C/c2ccccc2[N+](=O)[O-])COc2ccc(O)cc21	57.1%	54.7	-17.2% (active)	-68.7% (active)	27.4%	-13.5% (active)	-15.3% (active)	85.8%	0.864% (active)	4.74% (active)	22.2%	3.29% (active)	6.3% (active)	-19% (active)	15.6%	77.7%	-0.209% (active)	7.73% (active)	5.1% (active)	2.55% (active)
Cc1ccc(C(=O)c2ccc(CC(=O)N/N=C/c3ccc(O)cc3O)n2C)cc1	59.5%	34.2	55.7%	19.8%	52.9%	16.5%	46.6%	87.4%	16.8%	12.6%	17.3%	48.4%	48.4%	63.4%	20.7%	45.1%	41.7%	37.2%	74.9%	34.6%
CCOC(=O)N1CCN(S(=O)(=O)c2oc(-c3ccc(Cl)cc3)nc2C#N)CC1	83.8%	101	92.6%	81.5%	-27% (active)	76.1%	101%	126%	1.71% (active)	5.33% (active)	4.64% (active)	67.3%	70.8%	106%	103%	102%	87.9%	32.2%	102%	102%
CCN(CC)CCN(CCN(CC)CC)c1ccccc1	106%	97.2	78.5%	66.4%	102%	95.7%	86.6%	94.5%	93.3%	89.8%	111%	103%	91.4%	94.3%	101%	92.7%	90%	109%	89.2%	100%
N=C(N)c1ccc(-c2ccc(-c3ccc(Cl)cc3Cl)s2)cc1F	55.8%	32.4	-27.9% (active)	-90.5% (active)	91.5%	-100% (active)	-82.8% (active)	83.7%	-26.1% (active)	-47.2% (active)	-6.47% (active)	-36.4% (active)	-35.3% (active)	-7.4% (active)	-24.9% (active)	74.9%	-88.4% (active)	-79.3% (active)	9.71% (active)	10.1%
COc1cc(C(=O)c2c(-c3ccccc3)oc3c(OC)cccc23)cc(OC)c1O	62%	44.9	27.1%	46.2%	64.6%	28.1%	33.1%	-26.1% (active)	13.8%	18.7%	11.1%	23.9%	20.4%	45.7%	42.1%	45.1%	18.8%	0.78% (active)	4.85% (active)	10.5%
CCN1C(=S)N(CC)C2C1NC(=S)N2/N=C/C=C/c1ccccc1OC (stereo not given)	46.7%	49.3	28.5%	43.5%	71.4%	33.7%	34.1%	16.3%	12.2%	17.7%	15.2%	24.6%	12.5%	27.2%	44.2%	35%	19.5%	-48% (active)	16.3%	-9.38% (active)
C/C(=C(\c1ccc(OCCN2CCCCCC2)cc1)c1ccc(OC(=O)Cc2ccccc2)cc1)c1ccc(Cl)cc1	52.9%	56.4	28.9%	44.1%	68.6%	62.3%	48.7%	79%	6.31% (active)	-6.79% (active)	-44.9% (active)	-40.2% (active)	9.9% (active)	67.6%	36.7%	60.7%	64.5%	19.8%	23.4%	56.6%
N#Cc1c(-c2ccccc2)cc(-c2ccccc2)n(CCCC(=O)NO)c1=O	34.1%	27.1	25.8%	-24.8% (active)	34.3%	8.48% (active)	10.6%	-6.11% (active)	10.9%	14.1%	7.72% (active)	11.3%	12.5%	28.9%	29.6%	36.1%	25.4%	8.36% (active)	19.7%	-5.36% (active)
CCOC(=O)c1ccc2c(c1)c1c(C)c3ccncc3c(C)c1n2C	-38.2% (active)	10.3	4.36% (active)	-13.4% (active)	2.52% (active)	-22.5% (active)	-10.4% (active)	-45.6% (active)	12.6%	8.03% (active)	26.8%	-1.7% (active)	3.64% (active)	-11% (active)	-12.8% (active)	0.282% (active)	-25.5% (active)	-20.4% (active)	-4.98% (active)	-12.5% (active)
Cn1cc(-c2csc(-c3cn(C(=O)OC(C)(C)C)c4ccccc34)n2)c2ccnc(Cl)c21	96.5%	62.8	55.1%	58.4%	52.8%	32.7%	80%	88.4%	61.7%	66.8%	26%	68.7%	48.2%	51.3%	9.63% (active)	71.3%	69.5%	61.3%	66.1%	60%
CCOC(=O)c1c(C)nn(CC(O)c2ccccc2)c1NC(=O)Nc1cccc(F)c1 (stereo not given)	90.9%	91.2	84.1%	74.8%	110%	89.7%	83.4%	70.9%	89.3%	88.7%	93%	80.8%	93.1%	84.8%	83.6%	85.2%	90%	95.6%	71.4%	90.9%
CCCCCCCC/C=C\CCCCCCCCOc1ccc(CC(=O)NCC[N+](C)(C)C)cc1	101%	87.8	50%	92.8%	24.6%	60.8%	44.6%	68.9%	54.6%	75.1%	62.4%	40.9%	54.8%	27.5%	72.2%	93.6%	6.27% (active)	83.3%	76.7%	94.4%
COc1ccc(/C(C)=C(\c2ccc(Cl)cc2)c2ccc(OCCN3CCCC3)cc2)cc1	40.6%	61.2	66.5%	35.2%	69.5%	60.1%	24.4%	79.1%	29.1%	23.4%	-21.6% (active)	-20.3% (active)	51.6%	64.7%	63.5%	82.9%	48.9%	63.7%	51.5%	70.6%
O=C(O)CCCc1cnc2c3sccc3nc(SCc3c(Cl)cccc3Cl)n12	20.6%	63	57.2%	49%	65.3%	61.1%	42.2%	46.1%	31.2%	50.5%	23.9%	51.6%	63.7%	80.5%	59.7%	36.5%	54.1%	7.34% (active)	39.5%	45.7%
